The text below walks through data of PubChem BioAssay (NCATS).

Unmarked numbers belong to inactive results. Results filed as inconclusive are left out. Calls of active or inactive are those of the source. Unless noted, the call rests on the fitted dose curve; in most records, active means well fitted curve in either direction with a large enough effect (not every such curve was filed as active); inconclusive means small, poorly fitted or top-dose-only effect, or another doubt; inactive means flat fitted curve, though single readings scatter. Bounds are passed on as bounds.

Assay [1] concerns the target Lysosomal acid glucosylceramidase (Homo sapiens) (UniProt P04062). The assay can be described thus: Glucocerebrosidase-p2 (AID 348; in the data active means potency below about 10 µM; further: potency means the concentration at half of the fitted maximal effect). The following applies: purified GBA, blue fluorogenic substrate, 40 min. The essentials: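 Normal human glucocerebrosidase (0.2 nM) with blue fluorogenic substrate (80 uM final) in citrate/phosphate pH 5.9 with 10mM sodium taurocholate, 0.01% tween-20; 40 min RT, NaOH/glycine stop; fluorescence Ex 365/Em 440; AC50 from a titration from 0.6 nM upwards.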

A short description of assay [2]: AP1 Signaling Pathway (AID 357). Further: on the % scale 0 is the no-effect control and ±100 the full control effect. The settings on record: ME-180 AP-1-bla reporter, EGF-induced, beta-lactamase ratio, 5 h; at 7.69 µM (top of the series) unless noted. The essentials: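 Read-out was the 460nm/530nm emission ratio (excitation 405nm) after CCF4 loading for 2.5 hours at room temperature. Cells carried an AP-1-driven beta-lactamase reporter, were stimulated with EC50 EGF plus compound for 5 hours, and AC50 values came from titrations.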

In assay [3] the target is Cytochrome P450 1A2 (Homo sapiens) (UniProt P05177). The assay can be described thus: p450-cyp1a2 (AID 410; calls by dose curve; further: potency means the concentration at half of the fitted maximal effect;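 on activity change, negative = inhibition: -100% = full effect of reference inhibitor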). The settings on record: recombinant CYP1A2, luciferin-ME demethylation, luminescence; series mostly up to 11.4 µM. The essentials: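 O-Demethylation of luciferin 6' methyl ether by human CYP1A2 is monitored as luciferase luminescence. Substrate sits at Km (100uM); enzyme is 20nM. Values are scaled to 57 uM furafylline as maximal inhibition.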

Assay [4] can be described thus: NFAT Signaling Pathway (AID 444).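 Further: carbachol stimulus at about its EC50 of 1 µM final; on the % scale 0 is the no-effect control and ±100 the full control effect.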 The settings on record: Jurkat NFAT-bla M1, carbachol, beta-lactamase ratio, 5 h; at 7.69 µM (top of the series) unless noted. The essentials:
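Jurkat cells carrying an NFAT-driven β-lactamase reporter and co-transfected muscarinic M1 receptor were treated with compound plus carbachol (1 uM final, an EC50 level) for 5 h at 37 °C. CCF4 loading followed for 1 h at RT; 460/530 nm ratio gave %activity.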

Assay [5] can be described thus: Stat Signaling Pathway (AID 446).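 Further: ME-180 cervical cancer cells given 40 pM IL-6 alongside compound; SIE-controlled beta-lactamase reporter measured as 460/530 nm FRET emission ratio; on the % scale 0 is the no-effect control and ±100 the full control effect.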 The following applies: ME-180 SIE beta-lactamase reporter, IL-6 stimulated, 5 h; at 7.69 µM (top of the series) unless noted. The method, boiled down: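 FRET read-out (405 nm excitation, 460/530 nm emission) of a beta-lactamase reporter under a STAT-inducible element in ME-180 cervical carcinoma cells. Cells with compound receive 40 pM IL-6 for 5 h. Values are normalised to AC90 stimulation and AC90 JAK-inhibitor controls.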

In assay [6] the target is Glucocorticoid receptor (Homo sapiens) (UniProt P04150). The assay can be described thus: GR-GFP Redistribution (AID 450;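 active means compounds whose dose series gives a full or clear partial fitted curve of increased nuclear translocation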; further: potency means the concentration at half of the fitted maximal effect). The settings on record: U2OS GR-GFP nuclear translocation, laser cytometry, 2 h.
Assay [7] shares this target. The assay can be described thus: GR-EFC Redistribution (AID 451; calls by dose curve; further: potency means the concentration at half of the fitted maximal effect). The following applies: CHO-K1 GR-EFC translocation, beta-gal luminescence, 2 h. The method, boiled down: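 CHO-K1 cells stably expressing nuclear-localized β-gal enzyme acceptor and GR fused C-terminally to the enzyme donor fragment; ligand-driven nuclear translocation restores β-gal by complementation. Compounds titrated up to 46 uM final, 2 h at 37 °C; luminescence read.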

For assay [8], the target named is Mitogen-activated protein kinase 10 (Mus musculus) (UniProt Q61831). The assay can be described thus: JNK3 AlphaScreen Assay (AID 530).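 Further: kinase came from lysate of stimulated human HepG2 cells; on the % scale 0 is the no-effect control and ±100 the full control effect.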 The following applies: JNK3 lysate, c-Jun phosphorylation; series mostly up to 11.4 µM. The essentials: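 Phosphorylation of biotinylated GST-cJun(1-79) at Ser73 is measured by AlphaScreen proximity luminescence. Enzyme is JNK3 in HepG2 lysates activated with interleukin-1beta and tumor necrosis factor alpha; ATP is 10 uM final.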
Background: In Alpha technology, singlet oxygen from a donor bead excites a nearby acceptor bead.

Assay [9] addresses Cytochrome P450 3A4 (Homo sapiens) (UniProt P08684). The assay can be described thus: qHTS Assay for Inhibitors and Substrates of Cytochrome P450 3A4 (AID 884; active means well fitted curve in the direction sought with a large enough effect; an effect the other way counts as inactive or inconclusive; further: potency means the concentration at half of the fitted maximal effect; nearly all actives have a fitted effect of over 50% in size). The following applies: recombinant CYP3A4, Luciferin-PPXE luminescence; series mostly up to 57.1 µM. The method, boiled down:
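Luminescent readout of luciferin produced by CYP3A4 (20 nM) dealkylation of Luciferin-PPXE, 25 uM (its KM). NADPH-driven reaction ran 60 min at RT after 10 min compound preincubation; data scaled to 57 uM ketoconazole as 100% inhibition.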

Assay [10] shares this target. The assay can be described thus: qHTS Assay for Activators of Cytochrome P450 3A4 (AID 885; active means well fitted curve in the direction sought with a large enough effect; an effect the other way counts as inactive or inconclusive; further: nearly all actives have a fitted effect of over 65% in size). The settings on record: recombinant CYP3A4, Luciferin-PPXE luminescence, 60 min; series mostly up to 11.4 µM. The method, boiled down: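 Luminescent readout of luciferin formed from 25 uM Luciferin-PPXE (KM level) by 20 nM CYP3A4 in 200 mM KPO4, with 60 min NADPH-driven reaction at room temperature after 10 min compound exposure. Ketoconazole (57 uM) defined 100% inhibition.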
On the technique in general: Quantitative high-throughput screening tests each substance at several concentrations.

For assay [11], the target named is Cytochrome P450 2C19 (Homo sapiens) (UniProt P33261). The assay can be described thus: qHTS Assay for Inhibitors and Substrates of Cytochrome P450 2C19 (AID 899; active means well fitted curve in the direction sought with a large enough effect; an effect the other way counts as inactive or inconclusive; further: on the % scale 0 is the no-effect control and ±100 the full control effect; nearly all actives have a fitted effect of over 60% in size). The following applies: recombinant CYP2C19, luciferin-H EGE luminescence; series mostly up to 11.4 µM. The method, boiled down: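 In 50mM KPO4, the reaction held 5nM enzyme and KM-level (10uM) Luciferin-H EGE; it ran 60 min at 37C after NADPH regeneration and a 10 min compound preincubation. Luminescence values were scaled to 57uM ketoconazole as complete inhibition.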

Assay [12] deals with 3',5'-cyclic-AMP phosphodiesterase 4B (Homo sapiens) (UniProt Q07343). The assay can be described thus: qHTS Assay for Inhibitors of PDE-IV (AID 607; active means well fitted activation curve with a large enough effect in the main read-out, with a control signal flat, not every such curve was filed as active; further: % of control where 0% means no effect). The following applies: HEK293 ACTOne CNG channel cells, membrane potential fluorescence; series mostly up to 22.9 µM. The method, boiled down:
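Cell-based read-out of cAMP via a modified cyclic nucleotide-gated channel and membrane potential dye (535/590 nm) in HEK293 cells expressing PDE4 endogenously. Compounds tested up to 22.9 uM final; 100 uM RO 20-1724 reference.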

A short description of assay [13]: qHTS Assay for Identification of Small Molecule Agonists for Hypoxia Response Element Signaling Pathway (AID 914; active means well fitted activation curve with a large enough effect in the signal ratio, with a control signal flat, not every such curve was filed as active; the % refers to the signal ratio; further: % of control where 0% means no effect). The following applies: ME-180 (cervical carcinoma) HRE-bla reporter, beta-lactamase ratio, CoCl2, 17 h; activation: stronger effect = higher value. The essentials: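 Read-out: CCF4 FRET ratio of 460nm to 530nm emission (excitation 405nm) after 2.5 hours at room temperature, taken from HRE-bla ME-180 cells that had been exposed to compound and EC50 CoCl2 for 17 hours.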

Sequence of 3',5'-cyclic-AMP phosphodiesterase 4B (Homo sapiens) (Q07343 whole entry, looked up): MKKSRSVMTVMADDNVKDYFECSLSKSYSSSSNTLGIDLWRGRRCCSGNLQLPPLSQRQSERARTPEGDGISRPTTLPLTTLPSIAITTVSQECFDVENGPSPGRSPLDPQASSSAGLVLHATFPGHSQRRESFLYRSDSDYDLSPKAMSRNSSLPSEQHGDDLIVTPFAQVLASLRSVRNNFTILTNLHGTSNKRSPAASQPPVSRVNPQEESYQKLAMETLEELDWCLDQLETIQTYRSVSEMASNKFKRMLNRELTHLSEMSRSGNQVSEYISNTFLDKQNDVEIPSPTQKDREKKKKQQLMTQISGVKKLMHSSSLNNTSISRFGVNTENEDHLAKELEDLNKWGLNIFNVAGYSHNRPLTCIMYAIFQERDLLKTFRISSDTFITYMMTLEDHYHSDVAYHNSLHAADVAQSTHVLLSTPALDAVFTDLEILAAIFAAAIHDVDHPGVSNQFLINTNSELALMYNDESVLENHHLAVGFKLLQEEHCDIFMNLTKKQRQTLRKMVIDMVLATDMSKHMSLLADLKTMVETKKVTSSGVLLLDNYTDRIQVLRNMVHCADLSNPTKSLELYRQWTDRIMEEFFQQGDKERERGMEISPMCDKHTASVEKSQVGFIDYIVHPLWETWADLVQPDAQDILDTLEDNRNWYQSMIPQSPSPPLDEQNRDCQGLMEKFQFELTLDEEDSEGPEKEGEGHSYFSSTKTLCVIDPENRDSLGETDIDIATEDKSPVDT
Sequence of Lysosomal acid glucosylceramidase (Homo sapiens) (P04062 whole entry, looked up): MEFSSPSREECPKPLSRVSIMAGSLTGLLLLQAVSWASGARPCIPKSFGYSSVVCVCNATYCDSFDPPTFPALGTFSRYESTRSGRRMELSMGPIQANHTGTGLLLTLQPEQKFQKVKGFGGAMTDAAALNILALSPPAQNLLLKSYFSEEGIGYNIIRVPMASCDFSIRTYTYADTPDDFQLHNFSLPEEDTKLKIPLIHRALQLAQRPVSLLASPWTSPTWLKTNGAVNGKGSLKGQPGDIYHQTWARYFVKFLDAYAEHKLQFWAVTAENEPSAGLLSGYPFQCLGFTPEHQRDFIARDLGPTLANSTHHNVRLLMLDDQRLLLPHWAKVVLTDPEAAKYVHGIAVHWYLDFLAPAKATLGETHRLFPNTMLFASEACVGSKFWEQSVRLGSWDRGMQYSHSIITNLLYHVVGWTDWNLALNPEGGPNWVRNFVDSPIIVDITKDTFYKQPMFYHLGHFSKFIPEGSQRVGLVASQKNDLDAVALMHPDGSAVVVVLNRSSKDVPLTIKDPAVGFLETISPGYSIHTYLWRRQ
Sequence of Cytochrome P450 1A2 (Homo sapiens) (P05177 whole entry, looked up): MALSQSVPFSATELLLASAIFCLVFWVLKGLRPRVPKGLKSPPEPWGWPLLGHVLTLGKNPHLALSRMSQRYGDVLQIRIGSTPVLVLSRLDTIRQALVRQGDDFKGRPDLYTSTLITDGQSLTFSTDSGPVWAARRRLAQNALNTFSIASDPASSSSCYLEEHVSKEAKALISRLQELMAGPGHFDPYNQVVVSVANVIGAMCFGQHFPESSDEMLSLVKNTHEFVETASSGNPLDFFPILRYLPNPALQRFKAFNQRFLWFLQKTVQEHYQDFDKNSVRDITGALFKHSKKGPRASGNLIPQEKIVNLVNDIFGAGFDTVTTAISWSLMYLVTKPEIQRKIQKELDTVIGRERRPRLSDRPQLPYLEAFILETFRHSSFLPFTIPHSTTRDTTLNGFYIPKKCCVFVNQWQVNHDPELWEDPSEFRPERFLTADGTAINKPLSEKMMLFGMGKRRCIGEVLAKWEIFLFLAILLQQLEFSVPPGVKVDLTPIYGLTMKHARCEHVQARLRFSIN
Sequence of Glucocorticoid receptor (Homo sapiens) (P04150 whole entry, looked up, the tested form may be a part): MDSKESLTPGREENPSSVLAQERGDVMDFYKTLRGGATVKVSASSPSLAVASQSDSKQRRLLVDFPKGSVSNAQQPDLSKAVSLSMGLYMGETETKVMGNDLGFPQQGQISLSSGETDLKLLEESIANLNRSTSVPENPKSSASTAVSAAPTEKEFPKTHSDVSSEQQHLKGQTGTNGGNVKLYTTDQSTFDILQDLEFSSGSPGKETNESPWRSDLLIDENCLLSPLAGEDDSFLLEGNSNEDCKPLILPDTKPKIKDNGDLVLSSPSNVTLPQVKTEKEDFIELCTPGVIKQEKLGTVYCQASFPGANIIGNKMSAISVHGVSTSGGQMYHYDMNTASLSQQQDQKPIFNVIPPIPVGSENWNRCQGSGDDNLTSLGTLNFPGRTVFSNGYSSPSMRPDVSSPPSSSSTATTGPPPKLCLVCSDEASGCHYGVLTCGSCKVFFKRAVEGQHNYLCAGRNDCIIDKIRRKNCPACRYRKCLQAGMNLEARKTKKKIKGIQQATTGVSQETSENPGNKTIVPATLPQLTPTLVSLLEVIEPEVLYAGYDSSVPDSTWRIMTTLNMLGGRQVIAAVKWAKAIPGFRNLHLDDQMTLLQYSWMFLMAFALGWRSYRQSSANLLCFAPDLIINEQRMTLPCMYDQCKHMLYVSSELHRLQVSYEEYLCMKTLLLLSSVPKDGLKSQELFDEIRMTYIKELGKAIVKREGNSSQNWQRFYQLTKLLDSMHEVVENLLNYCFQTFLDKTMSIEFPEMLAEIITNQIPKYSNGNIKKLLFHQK
Sequence of Cytochrome P450 3A4 (Homo sapiens) (P08684 whole entry, looked up): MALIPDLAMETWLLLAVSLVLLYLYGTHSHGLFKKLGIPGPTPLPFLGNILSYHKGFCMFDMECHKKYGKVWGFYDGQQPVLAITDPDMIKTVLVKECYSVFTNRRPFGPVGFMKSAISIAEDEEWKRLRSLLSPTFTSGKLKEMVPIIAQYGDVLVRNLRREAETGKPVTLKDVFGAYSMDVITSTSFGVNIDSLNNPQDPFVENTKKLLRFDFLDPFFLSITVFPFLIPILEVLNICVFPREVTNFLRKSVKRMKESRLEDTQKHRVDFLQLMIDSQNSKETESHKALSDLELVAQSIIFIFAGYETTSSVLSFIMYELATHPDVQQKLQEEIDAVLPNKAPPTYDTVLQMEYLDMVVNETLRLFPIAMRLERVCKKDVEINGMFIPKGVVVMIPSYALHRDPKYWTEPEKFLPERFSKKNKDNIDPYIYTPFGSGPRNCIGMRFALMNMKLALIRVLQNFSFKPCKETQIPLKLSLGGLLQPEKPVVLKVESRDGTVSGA
Sequence of Cytochrome P450 2C19 (Homo sapiens) (P33261 whole entry, looked up): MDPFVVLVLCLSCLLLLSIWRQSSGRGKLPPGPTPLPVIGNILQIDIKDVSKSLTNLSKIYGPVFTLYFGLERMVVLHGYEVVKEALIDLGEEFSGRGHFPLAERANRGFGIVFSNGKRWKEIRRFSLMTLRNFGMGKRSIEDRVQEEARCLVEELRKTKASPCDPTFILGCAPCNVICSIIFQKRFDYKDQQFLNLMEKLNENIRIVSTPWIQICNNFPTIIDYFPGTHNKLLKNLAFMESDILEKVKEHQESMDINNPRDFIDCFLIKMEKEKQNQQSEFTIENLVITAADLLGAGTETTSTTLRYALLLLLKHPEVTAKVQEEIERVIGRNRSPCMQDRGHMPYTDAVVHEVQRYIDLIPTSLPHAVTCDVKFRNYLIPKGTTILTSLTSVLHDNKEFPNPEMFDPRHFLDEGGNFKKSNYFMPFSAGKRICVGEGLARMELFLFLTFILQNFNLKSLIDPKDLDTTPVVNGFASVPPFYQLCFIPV

With `c1ccc(C[C@@H](Nc2cccnc2)c2ccccc2)cc1`, the Potency in assay [1] was above 11.4 µM; in [3] it was 0.2 µM (active); in assay [6], above 46 µM; in assay [7], above 9.22 µM; in assay [9], 3.16 µM (active). Besides, the activity change, negative = inhibition was 5.71% in assay [2] and -11.2% in assay [4]. For the same molecule, the activity, negative = inhibition in assay [5] is -4.39%. In addition, the Potency result in assay [8] and in assay [10] was “inactive” in each case.

On to `Cn1c(=O)c2c(nc(Cc3ccccc3)n2CC(=O)O)n(C)c1=O`, for which the Potency is above 11.4 µM in assay [1], above 46 µM in assay [6] and above 9.22 µM in [7]. For the same molecule, the activity change, negative = inhibition was 6.03% in assay [2], -13.2% [at 2.29 µM] in assay [3] and 0.0397% in assay [4]. Further, the activity, negative = inhibition in assay [5] was 10.4%. Besides, the Potency result in assay [8] and in [11] was “inactive” each time.

For `O=C(O)c1cccc2cccc(-c3cccc4cccc(C(=O)O)c34)c12`, the Potency in [1] is above 11.4 µM; in assay [6], above 46 µM; in assay [7], above 9.22 µM. The activity change, negative = inhibition in [2] is 4.88%; in assay [3] it was -12.3% [at 2.29 µM]; in assay [4] it was 10.7%. Also, the activity, negative = inhibition in [5] is 6.14%. Moreover, the Potency result in [12] is “inactive”.

As to `N[C@@H](Cc1c[nH]c2ccc([N+](=O)[O-])cc12)C(=O)O`, the values for the Potency in assay [1], in assay [6] and in assay [7] were above 11.4 µM, above 46 µM and above 9.22 µM, respectively. For the same molecule, the activity change, negative = inhibition is -1.05% in [2] and -4.18% in assay [4]. In addition, the Potency result in assay [3], in assay [8] and in assay [12] was “inactive” each time. For the same molecule, the activity, negative = inhibition in [5] is 3.4%. For the same molecule, the activation in assay [13] is -2.55%.

With `CN(C)C(=O)c1ccc(-c2nc(Nc3ccc(F)cc3)c3ccccc3n2)cc1`, the Potency in [1] is above 11.4 µM; in assay [3], 3.98 µM (active); in assay [6] it was above 46 µM; in assay [7] it was above 46 µM. The activity change, negative = inhibition is -18.3% in [2] and 1.18% in assay [4]. The activity, negative = inhibition in assay [5] is -8.08%. Moreover, the Potency result in assay [8] and in assay [10] was “inactive” in each case. In addition, the activation in assay [13] was 14.9%.

On to `Cc1ccc(S(=O)(=O)N[C@H](C(=O)O)C(C)C)cc1`, for which the Potency in [1] is above 11.4 µM; in [6], above 46 µM; in [7] it was above 9.22 µM. In addition, the figures for the activity change, negative = inhibition in [2] and in assay [4] were 9.07% and -0.0198%, respectively. Further, the Potency entry in assay [3] and in assay [12] was “inactive” in each case. In addition, the activity, negative = inhibition in [5] was -0.976%.

For `O=C(O)/C=C\C(=O)Nc1ccc2c(c1)C(=O)c1cc(F)ccc1-2`, the Potency in assay [1] was above 11.4 µM; in assay [3], 0.794 µM (active); in assay [6], above 46 µM; in assay [7], above 9.22 µM. The activity change, negative = inhibition in [2] is -12.9%; in assay [4], 9.23%. Further, the activity, negative = inhibition in [5] was 0.748%. Further, the Potency result in assay [8] and in assay [10] was “inactive” each time.

In the case of `COc1ccc(CNc2ncnc3ccc(-c4ccccc4C#N)cc23)c(OC)c1`, the Potency in assay [1] is above 11.4 µM; in assay [3], 6.31 µM (active); in [6] it was above 46 µM; in assay [7], above 46 µM. Besides, the activity change, negative = inhibition was 13.2% in assay [2] and 8.27% in assay [4]. Further, the activity, negative = inhibition in [5] is -15%. In addition, the Potency entry in [8] and in assay [10] was “inactive” throughout.
